Source: PubChem (National Center for Advancing Translational Sciences (NCATS))
Shown are actives, neighbours in structure and some others; about 2.2% of the full set was active somewhere.
rTrxR1 inhibitor: rat TrxR1 inhibition | O89049 | 1% of 390,000 active | recombinant rTrxR1, NADPH fluorescence consumption, selenite substrate | Potency, µM (top dose mostly 114 µM), actives largely listed as inhibitors; note: nearly all actives have a fitted effect of over 65% in size
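Rat TrxR1 (90 nM in the dispensed reagent) was pre-reduced with 400 uM NADPH for 5 min at room temperature, then incubated with compound for 15 min. After 400 uM selenite was added, NADPH fluorescence (Ex 340/Em 450 nm) was followed for 8 min.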
mIDH1 inhibitor: blocks human mutant IDH1 R132H enzyme | IDH1-R132H enzyme, NADPH consumption, diaphorase/resazurin fluorescence | Potency, µM (series often up to 76.6 µM), actives largely listed as inhibitors | 0.093% of 390,000 active | AID 602179 | O75874; note: nearly all actives have a fitted effect of over 65% in size
Target sequence (O75874 whole entry R132H, stated change not applied): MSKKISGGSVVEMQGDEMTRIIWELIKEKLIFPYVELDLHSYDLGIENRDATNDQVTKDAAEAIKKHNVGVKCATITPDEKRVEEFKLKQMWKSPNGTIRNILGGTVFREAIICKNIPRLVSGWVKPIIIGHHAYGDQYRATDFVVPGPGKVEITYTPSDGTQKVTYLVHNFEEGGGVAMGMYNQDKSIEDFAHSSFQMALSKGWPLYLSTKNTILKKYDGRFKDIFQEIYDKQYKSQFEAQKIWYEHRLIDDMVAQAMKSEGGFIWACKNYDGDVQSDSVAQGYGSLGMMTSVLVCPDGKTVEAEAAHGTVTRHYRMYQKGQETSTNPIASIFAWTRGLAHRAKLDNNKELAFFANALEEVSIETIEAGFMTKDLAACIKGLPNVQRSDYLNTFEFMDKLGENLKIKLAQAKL
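IDH1-R132H (0.5 ug/mL) preincubated 30 min with compound, then NADPH (0.016 mM) and alpha-KG (2 mM) added; 80 min at RT, pH 7.5. Remaining NADPH coupled via diaphorase/resazurin to fluorescence (540/590 nm); concentration-response curves normalized to no-enzyme control.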
BRCA1 expr act: activators of BRCA1 expression | MCF7-BRCA1-FFLuc reporter, luminescence, 48 h; response scale: scaled: vehicle 0%, 10 µM genistein 100% | 1.1% of 380,000 active | Potency, µM (series often up to 46.1 µM), hits mostly activators; note: nearly all actives have a fitted effect of over 80% in size
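48 h compound treatment of MCF7-BRCA1-FFLuc cells (phenol-red free MEM, 37 °C), then 15 min with luciferase substrate and luminescence imaging.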
TrxR1 substrate: rat thioredoxin reductase 1 substrate activity. AID 588456. Potency, µM (series often up to 114 µM). O89049. 0.01% of 390,000 active. purified TrxR1 substrate turnover, NADPH consumption readout; note: nearly all actives have a fitted effect of over 50% in size
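Rat TrxR1, dispensed at 90 nM, was prereduced with 400 uM NADPH (final) for 5 min at ~22 deg C, then incubated with compound 15 min before 400 uM selenite. A first-read NADPH fluorescence drop versus no-compound background flagged substrates.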
Giardia killer: Giardia lamblia killing; Giardia lamblia trophozoite viability; activity change, % at 7.66 µM, hits read low; 0.15% of 340,000 active; AID 540267; in the data active = activity change below about -80%; inconclusive = between about -30% and that limit;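 note: parasites exposed to compound for two days anaerobically before the ATP read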
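Trophozoite viability was measured as ATP-dependent luminescence, read 15-30 min after reagent addition. Before that, parasites at 100 cells/well were exposed to compounds for 48 h, anaerobically, at 37 deg C.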
IL-2 act: IL-2 activation | IL-2 activation reporter assay, cell-based qHTS; stimulated with anti-CD3/CD4/CD28 beads; in transgenic mouse T cells | activation, % (series mostly up to about 46 µM) | 0.065% of 360,000 active; in the data active = activation above about 50%; inconclusive = mostly about 30% to 49%
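Unstimulated transgenic mouse T cells, 750 per well, received compound and, after 60 minutes, anti-CD3/anti-CD4 bead plus anti-CD28 stimulation. EGFP and DsRed were quantified after 18 hours.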
Hits are given with their value; - = inactive; ? = inconclusive; . = not tested or not shown; [ ] = dose if it differs, or a comment. Unless noted, calls come from the whole dose curve; as a rule, active = well fitted curve in the direction sought with a large enough effect; inconclusive = small, poorly fitted or top-dose-only effect, or another doubt; inactive = no such curve, though single readings can be large; an effect the other way counts as inactive or inconclusive.

SMILES	rTrxR1 inhibitor	mIDH1 inhibitor	BRCA1 expr act	TrxR1 substrate	Giardia killer	IL-2 act
O=C(NCCO)c1ccc2c3n(nc2c1)-c1ccc(Cl)cc1CO3	-	-	3.16µM	-	-	-
COc1ccc2oc(=O)c(-c3nnc(N)s3)cc2c1	-	-	14.1µM	-	-	-
Nc1sccc1C(=O)c1ccc(Cl)cc1	-	-	6.3µM	-	-	-
O=C(Nc1ccc(F)cc1F)Nc1ccc(F)cc1F	-	-	10µM	-	-	-
CN1/C(=C\C(=O)c2cccs2)Sc2ccccc21	-	-	-	-	-	-
Cc1nn(-c2ccc(F)cc2)c(-n2cccc2)c1C(=O)N1CCN(c2ccccc2F)CC1	-	-	-	-	.	.
CC(C(=O)O)c1ccc(C(=O)c2ccccc2)s1 (configuration not stated)	-	-	14µM	-	-	-
Cc1ccc(C(=O)NC(=S)NCC2CCCO2)cc1 (configuration not stated)	-	-	10µM	-	-	-
COCCn1c(CCC(=O)Nc2ccc(OC)c(OC)c2)nc2cccnc21	-	-	.	-	.	.
Cc1ccc(S(=O)(=O)n2nc(OC(=O)c3ccco3)cc2N)cc1	?	-	-	-	-	-
COc1ccc(OCc2cc(C(=O)NCC3CCOCC3)no2)c(Cl)c1	-	-	?	-	-	-
COc1ccc2[nH]c(=O)c(CN(C3CCCCC3)C(c3nnnn3Cc3ccco3)C(C)C)cc2c1 (configuration not stated)	?	-	-	-	-	-
CCOC(=O)C(CC)(CC)C(=O)/C=C/c1ccc(Br)cc1	-	-	-	-	-	-
CCNc1nc(NCC)nc(N/N=C/c2ccc([N+](=O)[O-])o2)n1	45µM	-	-	-	-82	-
CCc1nnc(NC(=O)c2ccc(-c3ccc(C(C)=O)cc3)o2)s1	14µM	-	-	-	-	-
O=C(Nc1nc2cc3c(cc2s1)OCCO3)c1ccc([N+](=O)[O-])o1	-	-	-	-	-89	-
Cc1cc(NC(=O)CCOc2ccc(F)cc2)no1	14µM	-	-	-	?	-
Cc1ccc(-n2ncc(Cl)c2C(=O)NCc2ccccc2)cc1	-	-	11µM	-	-	-
CCc1ccc(C(=O)c2cn(CC(=O)Nc3ccc(OC)c(Cl)c3)c3nc(C)ccc3c2=O)cc1	-	-	.	-	.	.
O=C(NCc1ccco1)c1ccc([N+](=O)[O-])o1	-	-	-	-	-81	-
Cn1cc(Cl)c(C(=O)Nc2nc3ccc([N+](=O)[O-])cc3s2)n1	-	-	-	-	?	-
O=C(N/N=C/c1ccc([N+](=O)[O-])o1)c1ccccc1NS(=O)(=O)c1cccs1	40µM	-	-	-	?	-
CCN(CC)C(=O)c1sc2c(c1C)c(=O)n(Cc1ccccc1)c(=O)n2Cc1cc(C)ccc1C	-	-	.	-	.	.
CN(C(=O)COC(=O)c1ccc(Br)c([N+](=O)[O-])c1)c1c(N)n(Cc2ccccc2)c(=O)[nH]c1=O	40µM	-	-	-	-	-
Cc1ccc(S(=O)(=O)N2CCOCC2)cc1NC(=O)COC(=O)c1ccco1	.	-	-	.	.	81.2
SMILES	rTrxR1 inhibitor	mIDH1 inhibitor	BRCA1 expr act	TrxR1 substrate	Giardia killer	IL-2 act
O=C(NCCc1ccccc1)C(=O)NCC1CCCO1 (configuration not stated)	-	-	13µM	-	-	-
CCOc1ccc(Nc2c(S(=O)(=O)c3ccc(Cl)cc3)cnc3ccc(OCC)cc23)cc1	-	-	.	-	.	.
CCC(Sc1nc(C)cc(C)n1)C(=O)Nc1cc(C)on1 (configuration not stated)	-	-	-	-	-	-
CCOc1cc(/C=C/c2nc3cc(C)c(C)cc3s2)ccc1OCC(=O)N1CCOCC1	-	-	-	-	-	-
COCC1CCN(C(=O)c2ccc3oc(CCCc4ccccc4)nc3c2)C1 (configuration not stated)	-	-	-	-	-	-
O=C(CC(Nc1ccccc1Cl)C(=O)OCC(=O)c1cccs1)c1ccccc1 (configuration not stated)	13µM	-	-[1.84 µM]	-	-	-
